Measured values published in PubChem BioAssay AID1159580 (chemical genetic matrix, 2015).
Out of some 5,500 compounds screened, about 2,000 (36%) were called active. Not shown: some 18% with an inconclusive outcome. Cut-off read from the data, not from the text of the source: active = normalized growth mostly below about 0.91 (no sharp cut-off); inconclusive = no clear call, values can overlap the other calls; inactive = mostly above about 0.92. This is one part of the list.

Experiment: chemical genetic growth profiling, strain panel (AID 1159580);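 note: tested at 20 µM; growth read once vehicle control cultures reached saturation at 30 °C; 1 = growth at the plate median or of vehicle wells; lower values mean less growth of the strain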
Conditions: growth OD

Measured: normalized growth

O=C(O)c1cc(O)c(O)c(O)c1
active: S. cerevisiae deletion strains, locus YLR039C, strain RIC1, active compounds read low 1.34 [resistant]
inactive: S. cerevisiae deletion strains, locus YJR066W, strain TOR1, active compounds read low 0.929 | S. cerevisiae deletion strains, locus YKL009W, strain mrt4, active compounds read low 1.03 | S. cerevisiae deletion strains, locus YKL068W, active compounds read low 1 | S. cerevisiae deletion strains, locus YKL085W, strain MDH1 (second series), active compounds read low 1.03 | S. cerevisiae deletion strains, locus YKL085W, strain MDH1, active compounds read low 1.03 | S. cerevisiae deletion strains, locus YKL160W, strain elf1, active compounds read low 1.05 | S. cerevisiae deletion strains, locus YKR001C, strain vps1, active compounds read low 1.07 | S. cerevisiae deletion strains, locus YKR026C, strain gcn3, active compounds read low 1.02 | S. cerevisiae deletion strains, locus YKR091W, strain srl3, active compounds read low 1.01 | S. cerevisiae deletion strains, locus YLL001W, strain dnm1, active compounds read low 0.997 | S. cerevisiae deletion strains, locus YLL026W, active compounds read low 1 | S. cerevisiae deletion strains, locus YLL041C, strain sdh2, active compounds read low 1.04 | S. cerevisiae deletion strains, locus YLR027C, strain aat2, active compounds read low 1.04 | S. cerevisiae deletion strains, locus YLR058C, strain SHM2, active compounds read low 1.06 | S. cerevisiae deletion strains, locus YLR102C, strain apc9, active compounds read low 1.02 | S. cerevisiae deletion strains, locus YLR113W, strain HOG1, active compounds read low 0.985 | S. cerevisiae deletion strains, locus YLR221C, strain rsa3, active compounds read low 0.981 | S. cerevisiae deletion strains, locus YLR258W, strain gsy2, active compounds read low 1.05 | S. cerevisiae deletion strains, locus YLR262C, strain YPT6 (second series), active compounds read low 1.03 | S. cerevisiae deletion strains, locus YLR262C, strain YPT6, active compounds read low 1.26 | S. cerevisiae deletion strains, locus YLR268W, strain sec22, active compounds read low 1.04 | S. cerevisiae deletion strains, locus YLR320W, strain mms22, active compounds read low 1.02 | S. cerevisiae deletion strains, locus YLR330W, strain CHS5, active compounds read low 1.03 | S. cerevisiae deletion strains, locus YLR342W, strain FKS1 (second series), active compounds read low 1.05 | S. cerevisiae deletion strains, locus YLR342W, strain FKS1, active compounds read low 1.03 | S. cerevisiae deletion strains, locus YLR357W, strain rsc2, active compounds read low 1.06 | S. cerevisiae deletion strains, locus YLR370C, strain arc18, active compounds read low 1.02 | S. cerevisiae deletion strains, locus YLR371W, strain rom2, active compounds read low 1.05 | S. cerevisiae deletion strains, locus YLR384C, strain iki3, active compounds read low 1.02 | S. cerevisiae deletion strains, locus YLR418C, strain cdc73, active compounds read low 1.11 | S. cerevisiae deletion strains, locus YML016C, strain PPZ1, active compounds read low 1.03 | S. cerevisiae deletion strains, locus YML032C, strain rad52, active compounds read low 1.03 | S. cerevisiae deletion strains, locus YML120C, strain ndi1, active compounds read low 1.01 | S. cerevisiae deletion strains, locus YML124C, strain tub3, active compounds read low 1.02 | S. cerevisiae deletion strains, locus YMR058W, strain fet3, active compounds read low 1.01 | S. cerevisiae deletion strains, locus YMR078C, strain ctf18, active compounds read low 1.03 | S. cerevisiae deletion strains, locus YMR125W, strain sto1, active compounds read low 1.03 | S. cerevisiae deletion strains, locus YMR129W, active compounds read low 1.03 | S. cerevisiae deletion strains, locus YMR205C, strain PFK2, active compounds read low 1.06 | S. cerevisiae deletion strains, locus YMR223W, strain ubp8, active compounds read low 1.02 | S. cerevisiae deletion strains, locus YMR231W, strain pep5, active compounds read low 1.01 | S. cerevisiae deletion strains, locus YMR307W, strain GAS1, active compounds read low 1.24 | S. cerevisiae deletion strains, locus YNL067W, strain RPL9B, active compounds read low 1.02 | S. cerevisiae deletion strains, locus YNL071W, strain lat1, active compounds read low 1.06 | S. cerevisiae deletion strains, locus YNL183C, strain NPR1, active compounds read low 0.933 | S. cerevisiae deletion strains, locus YNL209W, strain ssb2, active compounds read low 1.01 | S. cerevisiae deletion strains, locus YNL233W, strain BNI4, active compounds read low 1.08 | S. cerevisiae deletion strains, locus YNL248C, strain rpa49, active compounds read low 1.08 | S. cerevisiae deletion strains, locus YNL250W, strain rad50, active compounds read low 1.05 | S. cerevisiae deletion strains, locus YNL271C, strain bni1, active compounds read low 1.01 | S. cerevisiae deletion strains, locus YNL298W, strain CLA4, active compounds read low 1.01 | S. cerevisiae deletion strains, locus YNL307C, strain MCK1, active compounds read low 1.03 | S. cerevisiae deletion strains, locus YNL322C, strain KRE1 (second series), active compounds read low 1.03 | S. cerevisiae deletion strains, locus YNR049C, strain mso1, active compounds read low 1.01 | S. cerevisiae deletion strains, locus YNR052C, strain pop2, active compounds read low 1.01 | S. cerevisiae deletion strains, locus YOL006C, strain TOP1, active compounds read low 1.36 | S. cerevisiae deletion strains, locus YOL012C, strain htz1 0.913 | S. cerevisiae deletion strains, locus YOL147C, strain pex11, active compounds read low 1.02 | S. cerevisiae deletion strains, locus YOR001W, strain rrp6, active compounds read low 0.981 | S. cerevisiae deletion strains, locus YOR061W, strain CKA2, active compounds read low 1.04 | S. cerevisiae deletion strains, locus YOR069W, strain VPS5, active compounds read low 1.03 | S. cerevisiae deletion strains, locus YOR070C, strain gyp1, active compounds read low 1.02 | S. cerevisiae deletion strains, locus YOR080W, strain dia2, active compounds read low 1.01 | S. cerevisiae deletion strains, locus YOR083W, strain WHI5, active compounds read low 0.995 | S. cerevisiae deletion strains, locus YOR106W, strain vam3, active compounds read low 1.05 | S. cerevisiae deletion strains, locus YOR136W, strain idh2, active compounds read low 1.02 | S. cerevisiae deletion strains, locus YOR144C, strain elg1, active compounds read low 1.01 | S. cerevisiae deletion strains, locus YOR184W, strain ser1, active compounds read low 1.05 | S. cerevisiae deletion strains, locus YOR231W, strain MKK1, active compounds read low 0.971 | S. cerevisiae deletion strains, locus YOR265W, strain rbl2, active compounds read low 1 | S. cerevisiae deletion strains, locus YOR270C, strain vph1, active compounds read low 1.17 | S. cerevisiae deletion strains, locus YOR290C, strain snf2, active compounds read low 1.05 | S. cerevisiae deletion strains, locus YOR316C, strain cot1, active compounds read low 1.02 | S. cerevisiae deletion strains, locus YPL051W, strain arl3, active compounds read low 1.04 | S. cerevisiae deletion strains, locus YPL055C, strain LGE1, active compounds read low 1.1 | S. cerevisiae deletion strains, locus YPL078C, strain atp4, active compounds read low 1.05 | S. cerevisiae deletion strains, locus YPL106C, strain sse1, active compounds read low 1.06 | S. cerevisiae deletion strains, locus YPL240C, strain hsp82, active compounds read low 1.01 | S. cerevisiae deletion strains, locus YPL256C, strain CLN2, active compounds read low 0.968 | S. cerevisiae deletion strains, locus YPR119W, strain clb2, active compounds read low 1.05 | S. cerevisiae deletion strains, locus YPR141C, strain kar3, active compounds read low 1.02 | S. cerevisiae deletion strains, locus YPR163C, strain tif3, active compounds read low 1.03 | S. cerevisiae deletion strains, locus YPR167C, strain met16, active compounds read low 1.05 | S. cerevisiae deletion strains, strain wtn01, active compounds read low 1.03 | S. cerevisiae strains, strain wild type, active compounds read low 1.07
